The text below walks through data of PubChem BioAssay (Tox21).

Records with an inconclusive call do not appear. Where a call stands in place of a potency, no number is given. Active and inactive are the calls of the source. Calls follow the shape of the full dose curve.

A short description of this test: p53 small molecule agonists, cell-based qHTS assay with rat liver microsomes (AID 1963578). Particulars: HCT-116 p53RE-bla, beta-lactamase ratio, 16 h; series mostly up to 66 µM. From the text:
U.S. Tox21 Program National Center for Advancing Translational Sciences [NCATS] Division of Preclinical Innovation [DPI] U.S. Environmental Protection Agency [EPA] National Institutes of Environmental Health Sciences [NIEHS] National Toxicology Program [NTP] U.S. Food and Drug Administration [FDA] Tox21 Assay Overview: p53, a tumor suppressor protein, is activated following cellular insult, including DNA damage and other cellular stresses. The activation of p53 regulates cell fate by inducing DNA repair, cell cycle arrest, apoptosis, or cellular senescence. The activation of p53, therefore, is a good indicator of DNA damage and other cellular stresses. […] The activation of the reporter gene under culture conditions can be detected by fluorescence intensity. This cell line was used to screen the Tox21 10K compound library in the condition of presence of rat liver microsomes and to identify agonists that activate the p53 signaling pathway after in vitro metabolic activation (Ooka et al., Archive of Toxicology 96:1975-1987, 2022).
Tox21 Assay Protocol Summary: The p53RE-bla cells were dispensed at 4,000cells/3ul/well in 1536-well black-clear bottom plates. After the assay plates were incubated at 37 C, 5% CO2 incubator for 5 hours, 23 nL of compounds dissolved in DMSO, positive controls or DMSO only was transferred to the assay plate. Following compound addition, 3 uL of rat liver microsomes (Molecular Toxicology, Boone, NC) at final concentration of 0.5 mg/mL and 1uL of Beta-Nicotinamide adenine dinucleotide 2-phosphate (NADPH) at final concentration of 0.5 mg/mL were transferred to the assay plate. The plates were incubated at 37 C for 16 hours. 1 uL of LiveBLAzer detection mixture was added to each well and the plates were incubated at room temperature in the dark for 2 h.
In general terms: Quantitative high-throughput screening tests each substance at several concentrations.
For `C=CC(=O)OCC(CC)(COC(=O)C=C)COC(=O)C=C`, the Potency result was “inactive”. For the molecule `CC(C#N)CCC#N` (stereo not given), the Potency entry is “inactive”. As for `CCCCOC(=O)CCC(=O)OCCCC`, the Potency entry is “inactive”. Take `N#CCCCl`: the Potency entry is “inactive”. Consider `CCCCCCCCCCn1cc[n+](C)c1`, for which the Potency entry was “inactive”.

Consider `CCC[CH2][Sn]([Cl])([Cl])[CH2]CCC`, for which the Potency entry was “inactive”. With `Oc1ccc(-c2ccccc2)cc1`, the Potency result was “inactive”. As to `CC(C)=CCN1CC[C@@]2(C)c3cc(O)ccc3C[C@@H]1[C@@H]2C`, the Potency entry was “inactive”. As for `COC(=O)Nc1cccc(OC(=O)Nc2cccc(C)c2)c1`, the entry is “inactive”; as for `O=c1ccc(=O)[nH][nH]1`, “inactive”; as for `C#C[C@]1(O)CC[C@H]2[C@@H]3CCC4=CC(=O)CC[C@]4(C)[C@H]3CC[C@@]21C`, “inactive”.

In the case of `COC(=O)Nc1nc2ccccc2[nH]1`, the Potency entry is “inactive”. As for `CSc1nc(NC(C)C)nc(NC(C)C)n1`, the entry is “inactive”. Consider `CCCCCCCCCCCCCCn1cc[n+](C)c1`, for which the Potency entry is “inactive”. As for `CCOS(C)(=O)=O`, the entry is “inactive”; as for `O=C1CCCO1`, “inactive”; as for `C[C@H]1C(=O)O[C@@H]2CCN3CC=C(COC(=O)[C@](C)(O)[C@]1(C)O)[C@H]23`, “inactive”.

Regarding `Nc1nc(N)nc(Cl)n1`, the Potency entry was “inactive”. Consider `O=C(Cl)OCCOCCOC(=O)Cl`, for which the Potency entry was “inactive”.

For `O=Cc1ccccc1`, the Potency result is “inactive”. Regarding `CCN(CC)C1CCCCC1`, the Potency entry was “inactive”. As to `C=CC(=O)OCCO`, the Potency result is “inactive”. As for `CCCC[N+]1(C)CCCC1`, the entry is “inactive”; as for `CC(C)Oc1cc(-n2nc(C(C)(C)C)oc2=O)c(Cl)cc1Cl`, “inactive”. As for `CC(C)(C)C(O)(CCc1ccc(Cl)cc1)Cn1cncn1` (stereo not given), the Potency entry was “inactive”. Consider `c1ccc2c(c1)CCCC2`, for which the Potency entry was “inactive”. Turning to `Oc1ccc(Cl)c(Cl)c1`, the Potency entry is “inactive”.

Turning to `Nc1c(Cl)c(Cl)nc(C(=O)O)c1Cl`, the Potency result is “inactive”. On to `Cc1cccc(N)c1`, for which the Potency result was “inactive”. As for `O=[N+]([O-])c1cc([As](=O)(O)O)ccc1O`, the Potency result was “inactive”.

Consider `CS(=O)(=O)NC(=O)c1cc(Oc2ccc(C(F)(F)F)cc2Cl)ccc1[N+](=O)[O-]`, for which the Potency entry is “inactive”. For `CN=C=O`, the Potency entry was “inactive”.

In the case of `CCBr`, the Potency result was “inactive”. As to `O=P(OCC(Br)CBr)(OCC(Br)CBr)OCC(Br)CBr` (stereo not given), the Potency entry was “inactive”. Take `COc1ccc2c(c1OC)C(=O)O[C@@H]2[C@H]1c2cc3c(cc2CCN1C)OCO3`: the Potency result is “inactive”. For `Oc1c(Cl)c(Cl)c(Cl)c(Cl)c1Cl` the value was “inactive”; for `c1ccc(P(c2ccccc2)c2ccccc2)cc1`, “inactive”; for `C[C@]12CCC(=O)C=C1CC[C@@H]1[C@@H]2CC[C@@]2(C)[C@H]1CC[C@]2(C)O`, “inactive”. Take `CN(C)c1ccccc1`: the Potency entry was “inactive”. Turning to `O=S(=O)(c1ccccc1)c1ccccc1`, the Potency entry is “inactive”.
